AI-2 QS modul – Vibrio harveyi AI-2 quorum sensing modulators, primary screen, JMH597 strain, luminescence/OD600 ratio. activity change, % at 7.5 µM. Vibrio harveyi JMH597 AI-2 luminescence/OD600 ratio, 9 h; stronger effect = lower value; strain lacks LuxN and CqsS sensors; 0 = neutral-control median. 0.4% of 300,000 active. AID 2094, 2009; in the data active means activity change below about -75%, passing the limit was not always enough;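 further: luminescence divided by OD600 gain over 9 h not by final OD600 alone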
Bfl-1 A1 inh – caspase 3/7 activation in MEF A1-2A-BIM cells, primary screen, A1 inhibitor project, cell-based, luminescence, HTS. Caspase-Glo 3/7 luminescence, 3 h; percent of clofoctol response, vehicle zero. caspase activation, % (no concentration beside the values). 0.066% of 330,000 active;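 active means over half of replicate activation scores above 10%, or exactly half above 10 with the replicate mean above 10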
ARNT-TACC3 inh – disruptors of ARNT/TACC3 protein interaction, primary screen, biochemical, AlphaScreen, single concentration; Transforming acidic coiled-coil-containing protein 3 (Homo sapiens), Q9Y6A5; AlphaScreen His-ARNT PAS-B/GST-TACC3 binding, luminescence; TACC3 fragment carries E629A point mutation; inhibition, % at 9.99 µM; 0.66% of 390,000 active; AID 623870, 2012;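 active means mean inhibition of replicates at least 50% and at least half of replicates each reaching 50%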
aDG glyco act – activators of alpha-DG glycosylation, primary screen, uHTS, Pro5-aDG cells, AlphaScreen. alpha-DG glycosylation AlphaScreen (IIH6); 0% Pro5, 100% B10-LARGE cell signal. activation, % at 10 µM. 0.22% of 360,000 active. AID 624168, 2012;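 active means activation of at least 8% versus controls, or a plate z-score of at least 8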;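 further: Pro5 are CHO cells carrying HIG-tagged alpha-DG that lacks glycosylation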
Mot1-301 SUMO – yeast Mot1-301 growth rescue at high temperature, primary screen, SUMOylation pathway inhibitor project, S. cerevisiae, ATP luminescence, 38.5C; S. cerevisiae Mot1-301 growth rescue; percent above DMSO median, 100 means doubled; AID 2716, 2010; 1% of 320,000 active; growth rescue, % at 18.8 µM;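 active means every valid replicate shows activation above 250% relative to neutral control wells; inactive means the rest, any valid replicate at or below 250%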
Each line names hits and unclear results; the compound was inactive in the other large screens. A selection: hits, their analogues and other compounds. The true share with any hit is near 1.8%.

C[C@H](NC(=O)OC(C)(C)C)C(=O)N/N=C/c1cccc2nccnc12	ARNT-TACC3 inh 27
Cc1cccc(CSc2nnc(-c3ccco3)n2C)c1	none
Cc1nc2ccccc2cc1OCc1ccc(Cl)cc1	none (no result: Bfl-1 A1 inh)
COc1cc(NC(=O)c2ccccc2F)ccc1NC(=O)c1cc2ccccc2o1	Bfl-1 A1 inh 13.8
COc1cccc(-c2ccc3c(c2)[C@@H]2[C@@H](CCN2S(=O)(=O)c2cn(C)cn2)[C@@H](CO)N3)c1	ARNT-TACC3 inh active (no result: AI-2 QS modul, Bfl-1 A1 inh, aDG glyco act, Mot1-301 SUMO)
O=C1OC(Nc2cc(Br)cc3cccnc23)c2ccccc21 (stereo unspecified)	aDG glyco act 7.4
CN1CCN(C(c2ccc(F)cc2)c2ccc3cccnc3c2O)CC1 (stereo unspecified)	none (no result: AI-2 QS modul, Bfl-1 A1 inh, Mot1-301 SUMO)
O=C(CSc1nnc2c(n1)[nH]c1ccccc12)Nc1ccc(S(=O)(=O)Nc2ncccn2)cc1	ARNT-TACC3 inh 49 (no result: Bfl-1 A1 inh, Mot1-301 SUMO)
Cc1ccc(C(NC(=O)C(C)C)c2cc([N+](=O)[O-])c3cccnc3c2O)cc1 (stereo unspecified)	ARNT-TACC3 inh 50
CSc1ncccc1C(=O)OCC(=O)NCc1ccc2c(c1)OCO2	Mot1-301 SUMO 293.6
C[C@@H]1CCCCO[C@H](CN(C)S(=O)(=O)c2ccc(Cl)cc2)[C@H](C)CN([C@@H](C)CO)C(=O)c2cc(NC(=O)Nc3ccc(F)cc3)ccc2O1	none (no result: AI-2 QS modul, Bfl-1 A1 inh, aDG glyco act, Mot1-301 SUMO)
Cn1c(Cc2cccc3ccccc23)nnc1SCC(=O)N1CCN(c2ccccc2)CC1	none
CCC(C(=O)OCCOCCN(CC)CC)c1ccccc1 (stereo unspecified)	none (no result: AI-2 QS modul, ARNT-TACC3 inh)
COCCCNc1nc(=S)[nH]c2cc(OC)c(OC)cc12	ARNT-TACC3 inh 64
COc1ccc(S(=O)(=O)N2CCCCCC2)cc1NC(=O)c1ccccc1	Mot1-301 SUMO 309
CCN(CC)c1ccc(C=Nc2cccnc2Cl)c(O)c1	ARNT-TACC3 inh active
C/C=C/c1ccc([C@@H]2[C@H](CO)N(Cc3ccccn3)[C@H]2CNC(C)=O)cc1	ARNT-TACC3 inh 37.2 (no result: AI-2 QS modul, Bfl-1 A1 inh, aDG glyco act, Mot1-301 SUMO)
CCN(CC)c1ccc(/C=N/Nc2ccc(C)cc2)c(O)c1	none (no result: AI-2 QS modul)
Cc1ccc(-c2ccc(/C=C(\C#N)C(=O)Nc3cc(C)nn3-c3ccccc3)o2)cc1	Bfl-1 A1 inh 33 (no result: ARNT-TACC3 inh, aDG glyco act)
CNC(=O)c1nnsc1S(=O)(=O)c1ccc(Cl)cc1	AI-2 QS modul -95 (no result: Bfl-1 A1 inh, Mot1-301 SUMO)
CCN(CC)c1ccc(/C=N/Nc2nc(C)cc(=O)[nH]2)c(O)c1	ARNT-TACC3 inh 64.1
O=C(COc1nncc2ccccc12)NCCC1=CCCCC1	AI-2 QS modul -76.9
COc1ccccc1OCCn1c(=O)n(C)c2ccccc21	Mot1-301 SUMO 344.7
Nc1nc(N)c2sc3nc4c(cc3c2n1)CCC4	ARNT-TACC3 inh 76
COc1cccc(-c2csc(NC(=O)Oc3ccccc3)n2)c1	none
O=C(CCCN=C1NS(=O)(=O)c2ccccc21)OCC(=O)c1ccc(Br)cc1	none
COc1ccc(/C=C(\NC(=O)c2ccccc2)C(=O)NCc2ccco2)cc1	none
Cc1ccc(-c2ccc3c(c2)O[C@@H](CN(C)C(=O)Nc2ccc(F)cc2)[C@H](C)CN([C@H](C)CO)S3(=O)=O)cc1	none (no result: AI-2 QS modul, Bfl-1 A1 inh, aDG glyco act, Mot1-301 SUMO)
Cc1cc(C)n(CC(=O)N/N=C/c2cc(Br)cc([N+](=O)[O-])c2O)n1	none
CCn1c(SCC(=O)NNC(=O)c2ccc(C)cc2)nnc1-c1ccncc1	none
COc1ccccc1C1=Nn2c(nnc2C2CCCCC2)SC1	Mot1-301 SUMO 354 (no result: AI-2 QS modul)
CC(=O)Nc1ccc(NC(=O)CSc2nnc(C3CC3)n2C)cc1	none
Cc1ccc(C2(C)NC(=O)N(CC(=O)NCCC3=CCCCC3)C2=O)cc1 (stereo unspecified)	none (no result: Mot1-301 SUMO)
CS(=O)(=O)c1ccc(Cl)c(NC(=O)CCCc2nc3ccccc3c(=O)[nH]2)c1	none
Cc1ccc(-n2nnnc2CNC(=O)c2ccc(Br)o2)cc1C	none
COc1ccccc1C(=O)Nc1nnc(CCc2ccccc2)s1	Mot1-301 SUMO 332
Cc1nc2ccccn2c1C(=O)NN=C1CCCC1	ARNT-TACC3 inh 19.8
CC(C)NC(=O)Nc1ccc2c(c1)C(=O)N([C@H](C)CO)C[C@H](C)[C@@H](CN(C)C(=O)c1ccccc1)OCCCC[C@H](C)O2	none (no result: AI-2 QS modul, Bfl-1 A1 inh, aDG glyco act, Mot1-301 SUMO)
NC(=S)NN=C1CCCCCCCCCC1	ARNT-TACC3 inh 32.6 (no result: AI-2 QS modul, Bfl-1 A1 inh, Mot1-301 SUMO)
COc1ccc(-n2c(C)n[nH]c2=O)cc1OC	Mot1-301 SUMO 347.3
CCOC(=O)c1c(C)oc2c1c(C=NCc1ccccn1)c(O)c1ccccc12	ARNT-TACC3 inh 48 (no result: AI-2 QS modul, Bfl-1 A1 inh, Mot1-301 SUMO)
COc1cc(NC(=O)c2ccc(C)cc2C)ccc1NC(=O)c1cc2ccccc2o1	Bfl-1 A1 inh 15.3
CCCCN=C1NC(=O)C(CC(=O)Nc2ccc(Cl)cc2)S1 (stereo unspecified)	Mot1-301 SUMO 306.0
CCc1cc2ccc(OC)cc2nc1SCC(=O)Nc1cc(C)on1	none
CNC[C@H]1Oc2c(NS(=O)(=O)c3ccc(OC)cc3)cccc2C(=O)N([C@H](C)CO)C[C@H]1C	none (no result: AI-2 QS modul)
CC1=C/C(=C(/c2cc(C)c(O)c(Br)c2)c2ccccc2S(=O)(=O)O)C=C(Br)C1=O	ARNT-TACC3 inh 49
COc1nc(C)nc(C)c1Oc1ccc(Cl)cc1Cl	none
Cc1ccc(C)c(CSC2=NN3CCCC(=O)N=C3S2)c1	none
CCC(=O)N1CCN(c2ccc(NC(=O)c3ccc4ccccc4c3)cc2)CC1	none (no result: ARNT-TACC3 inh)
Cc1csc(SC(C)C(=O)Nc2ccc(F)cc2Cl)n1 (stereo unspecified)	none (no result: AI-2 QS modul)
COc1ccc(CN2CCN(c3ncccn3)CC2)c(OC)c1	none
Cn1c(/C=C/c2ccc([N+](=O)[O-])o2)nc2ccccc2c1=O	AI-2 QS modul -229.3
O=C1CCCN1CCC1CCN(C2CC(=O)N(Cc3ccc(N4CCCC4=O)cc3)C2=O)CC1 (stereo unspecified)	none
CC(=O)NC(c1cccs1)c1cc(F)c2cccnc2c1O (stereo unspecified)	ARNT-TACC3 inh 56 (no result: AI-2 QS modul)
O=C(COC(=O)[C@@H]1CCCN1C(=O)c1cccs1)Nc1cccc([N+](=O)[O-])c1	none (no result: AI-2 QS modul)
CCOC(=O)C1=NNC(C(=O)c2ccc(Cl)cc2)C1c1ccccc1 (stereo unspecified)	none
Cc1ccc(/C=C/C(=O)C2C(=O)c3ccccc3C2=O)cc1	none
O=C(/C=C/c1ccc(Cl)cc1)c1ccc([N+](=O)[O-])o1	AI-2 QS modul inconclusive, Bfl-1 A1 inh 9.9
COc1ccc(N2CCN(C(=O)CN(c3ccccc3)S(=O)(=O)c3ccc(OC)cc3)CC2)cc1	none
NC(=S)NN=C1CCC(C2CCCCC2)CC1 (stereo unspecified)	none (no result: AI-2 QS modul, Bfl-1 A1 inh, Mot1-301 SUMO)
O=[N+]([O-])c1c(Nc2cccc(O)c2)cc(Cl)c2nonc12	AI-2 QS modul -219.3
Cc1cc(=O)[nH]c(N/N=C/c2cccs2)n1	none
O=C(NCc1ccccn1)c1n[nH]c2ccccc12	ARNT-TACC3 inh 24
